For 39 molecules, Potency and activity change, negative = thiol reactive results are on record in PubChem BioAssay (NCATS).

Structures are written as SMILES. Inconclusive results are not listed. Entries that show only a call come without a potency. Activity calls are given as the source filed them. The call rests on the fitted dose curve; in most records, active means well fitted inhibition curve with a large enough effect; inconclusive means small, poorly fitted or top-dose-only effect; inactive means no such curve, though single readings can be large or run the other way.
Potency means the concentration at half of the fitted maximal effect.

The test is described as follows: Primary fluorescence-based thiol-reactive (MSTI) qHTS assay for identification of artifact compounds. (AID 1845221). Further: nearly all actives have a fitted effect of over 65% in size.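 On activity change, negative = thiol reactive: thiol-reactive compounds lower the probe fluorescence signal.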 To be noted: MSTI thiol-reactivity probe, 1 h; series mostly up to 53.8 µM. Summed up: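 Probe: MSTI 4 uM, PBS pH 7.4, 2% DMSO. Incubation 1 h, RT, light-protected. Readout fluorescence 525/598 nm.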
In general terms: In qHTS, concentration-response curves come from the screen itself.
For `C/C=C1/[C@H](O[C@@H]2O[C@H](CO)[C@@H](O)[C@H](O)[C@H]2O)OC=C(C(=O)OC)[C@H]1CC(=O)OCCc1ccc(O)c(O)c1`, the Potency was 2.07 µM (active).
Consider `COc1cc(CCCO)ccc1O[C@@H]1O[C@H](CO)[C@@H](O)[C@H](O)[C@H]1O`, for which the Potency was 16.5 µM (active).
Same read-out and setting: the value for `CCC(C)C(=O)OC[C@H]1O[C@H](O[C@H]2O[C@H](CO)[C@@H](O)[C@H](O)[C@H]2O)[C@H](O)[C@@H](O)[C@@H]1O` (some centres undefined) was “inactive”.
Take `CCCN1CCC[C@@H](c2cccc(S(C)(=O)=O)c2)C1`: the Potency result was “inactive”.
For `CO[C@@H]1[C@]2(O)C(=O)N3/C=C\C(C)(C)c4[nH]c5ccccc5c4/C=C\3C(=O)N2[C@]23[C@H](CO)C(C)(C)N2c2ccccc2[C@]13O`, the Potency is 1.84 µM (active).
On to `C/C=C/C1OC2=C(C(=O)OC2(C)O)C(O)C1O` (centres undefined), for which the Potency result was “inactive”.
As for `O=C(NC/C=C/CN1CCN(c2cccc(Cl)c2Cl)CC1)c1ccc(-c2ccccn2)cc1`, the Potency entry is “inactive”.
Take `C/C(=C\CC/C(C)=C/CC[C@]1(C)CCc2cc(O)cc(C)c2O1)CC/C=C(\C)C(=O)O`: the Potency was 4.62 µM (active).
With `CC(=O)OC1C(CO)OC(O[C@H]2[C@H](OC(=O)[C@]34CCC(C)(C)C[C@H]3C3=CCC5[C@@]6(C)CC[C@H](O[C@@H]7O[C@H](C(=O)O)[C@@H](O)[C@H](O[C@@H]8OC[C@@H](O)[C@H](O)[C@H]8O)[C@H]7O[C@@H]7O[C@H](CO)[C@H](O)[C@H](O)[C@H]7O)[C@@](C)(C=O)C6CC[C@@]5(C)[C@]3(C)C[C@H]4O)O[C@H](C)[C@H](OC3OC(C)C(OC4OCC(O)C(O)C4O)C(O)C3O)[C@@H]2O)C(O)C1O` (some centres undefined), the activity change, negative = thiol reactive is 290% [at 11.5 µM] (inactive).
In the case of `CC(O)C/C=C/C=C/C(=O)OC1C=C2COC(=O)C2(O)C2(C)CCCC(C)(C)C12` (centres undefined), the Potency entry was “inactive”.
Regarding `C[C@@H]1O[C@@H](O[C@H]2[C@H](O)[C@@H](O)[C@H](OC[C@H]3O[C@@H](OC(=O)[C@]45CCC(C)(C)C[C@H]4C4=CCC6[C@@]7(C)C[C@@H](O)[C@H](O)[C@@](C)(CO)C7[C@H](O)C[C@@]6(C)[C@]4(C)CC5)[C@H](O)[C@@H](O)[C@@H]3O)O[C@@H]2CO)[C@H](O)[C@H](O)[C@H]1O` (some centres undefined), the activity change, negative = thiol reactive is 224% [at 11.5 µM] (inactive).
In the case of `C=C1CC/C=C(/C(=O)O)CCC2C1CC2(C)C` (centres undefined), the Potency entry is “inactive”.
Turning to `CCOc1ncc(S(=O)(=O)N2CCN(CC)CC2)cc1-c1nc2c(CC)n(CCOC)nc2c(=O)[nH]1`, the Potency entry was “inactive”.
In the case of `O=C1C[C@@]2(C(=O)N1)C(=O)N(Cc1ccc(Br)cc1F)C(=O)c1cccn12`, the Potency result was “inactive”.
Consider `COCC1OC(n2cnc3c(=O)[nH]cnc32)C(O)C1O` (centres undefined), for which the Potency result is “inactive”.
As for `O=C(OC[C@H]1O[C@@H](Oc2ccccc2COC(=O)C2(O)C=CCCC2O)[C@H](O)[C@@H](O)[C@@H]1O)c1ccccc1` (some centres undefined), the Potency was 5.19 µM (active).
On the same count and under the same terms, the value for `C=C1C(OC(C)=O)[C@@]23CCC4[C@](C)(C(=O)O)CCC[C@@]4(C)[C@]2(O)CC[C@H]1C3` (some centres undefined) was “inactive”; that for `C[C@H]1CCN2C[C@]34C[C@@]5(C(=O)Nc6c5ccc5c6OC=CC(C)(C)O5)C(C)(C)C3C[C@]12C(=O)N4C` (some centres undefined) was “inactive”.
In the case of `CC(CCc1ccc(O)cc1)O[C@@H]1O[C@H](CO[C@@H]2OC(CO)[C@H](O)[C@H]2O)[C@@H](O)[C@H](O)[C@H]1O` (some centres undefined), the Potency result is “inactive”.
For `CC1=CC(=O)C2C(C)(C)CCC[C@]2(C)[C@H]1CC[C@H](C)CC(=O)O` (some centres undefined), the Potency entry is “inactive”.
With `O=C(OC1C=C(CO)C2C(OC3OC(CO)C(O)C(O)C3O)OC=CC12O)c1ccc(O)cc1` (centres undefined), the Potency was 3.27 µM (active).
For the molecule `COC(=O)C1=COC(O[C@@H]2O[C@H](CO)[C@@H](O)[C@H](O)[C@H]2O)[C@@H]2[C@@](C)(O)[C@@H](OC(=O)/C=C/c3ccccc3)C[C@]12O` (some centres undefined), the Potency is 13 µM (active).
As for `C/C=C(/C)C(=O)O[C@H]1C[C@]2(C)O[C@@H]2[C@@H](OC(C)=O)[C@@]2(C)CC[C@@](O)(C(C)C)[C@H]12`, the Potency result was “inactive”.
Turning to `CC(=O)N[C@H]1[C@H](O[C@H]2CC[C@]3(C)C4CC=C5[C@@H]6CC(C)(C)CC[C@]6(C(=O)O)[C@H](O)C[C@@]5(C)[C@]4(C)CC[C@H]3C2(C)C)O[C@H](CO)[C@@H](O)[C@@H]1O` (some centres undefined), the Potency result was “inactive”.
Regarding `CC(CC(C)O[C@@H]1O[C@H](CO)[C@@H](O)[C@H](O)[C@H]1O)OC(=O)/C=C/c1ccc(O)cc1` (some centres undefined), the Potency is 4.62 µM (active).
As to `COC(=O)C1=CO[C@@H](O[C@@H]2O[C@H](CO)[C@@H](O)[C@H](O)[C@H]2O)[C@H]2[C@@H]1[C@H](O)[C@H](O)[C@]2(C)O`, the Potency is 13 µM (active).
For the molecule `N#Cc1cc(-c2n[nH]c(-c3ccncc3)n2)ccn1`, the Potency entry is “inactive”.
For the molecule `Cc1cc(CNC(=O)c2cc(C(=O)NCc3ccc(F)c(C)c3)ncn2)ccc1F`, the Potency result is “inactive”.
The same measure, in the same setting: the value for `C[C@]12CCC[C@](C)(C(=O)O)C1CCC13CC(CO)C(CCC12)C3` (some centres undefined) was “inactive”; that for `CCCC(C(=O)O)c1c(C)nc2ccc(Cl)cc2c1-c1ccccc1` (centres undefined) was “inactive”.
Turning to `COc1ccc(CC(NC(C)=O)C(=O)O)cc1` (centres undefined), the Potency was 4.74 µM (active).
With `C=C1CC[C@@]2(OC1)O[C@H]1CC3[C@@H]4CC=C5C[C@H](O[C@H]6OC[C@@H](O)C(O)[C@@H]6O[C@@H]6O[C@@H](C)[C@H](O)[C@@H](O[C@@H]7O[C@H](CO)[C@@H](O)[C@H](O)[C@H]7O)[C@H]6O)C[C@@H](O)[C@]5(C)C4CC[C@]3(C)[C@H]1[C@@H]2C` (some centres undefined), the activity change, negative = thiol reactive is 124% [at 11.5 µM] (inactive).
For the molecule `COCCN1CCC(C(=O)NO)(S(=O)(=O)c2ccc(Oc3ccc(OC(F)(F)F)cc3)cc2)CC1`, the Potency entry is “inactive”.
As for `COc1cccc(OC)c1-c1ccc(C[C@H](NC(=O)c2c(Cl)cccc2Cl)C(=O)O)cc1`, the Potency entry was “inactive”.
`Cc1onc(-c2c(Cl)cccc2Cl)c1CC(=O)NCc1ccc(OCC(F)(F)F)nc1`: the Potency entry was “inactive”.
On the same count and under the same terms, the value for `COC(=O)C1=CO[C@@H](O[C@@H]2O[C@H](CO)[C@@H](O)[C@H](O)[C@H]2O)[C@@H]2C(CO)=CC[C@H]12` was “inactive”; that for `C=C1[C@@H]2CC[C@@]3(C)[C@H](c4ccoc4)OC(=O)C[C@]13O[C@H]1CC(=O)C(C)(C)[C@H](C(O)C(=O)OC)[C@]12C` (some centres undefined) was “inactive”.
With `CCCCC(=O)N1c2ccccc2NC2=C(C(=O)CCC2)C1c1ccccc1Cl` (centres undefined), the Potency result was “inactive”.
In the case of `CCNC(=O)OC1CCN(c2nncc3cc(OC)c(OC)cc23)CC1`, the Potency result is “inactive”.
